Measured values: PubChem BioAssay AID1211 (NMMLSC, 2008)
Values without a mark were called inactive. Activity calls are given as the source filed them. No rule for the calls is given here.

What follows are compounds tested against Estrogen receptor (Homo sapiens) (UniProt P03372) (assay: displacement of fluorescent estrogen from ERalpha – cell-based, Cos7 ERalpha-GFP, flow cytometry, primary screen (AID 1211;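 also: 0% = DMSO vehicle wells and 100% = no E2-Alexa633 signal left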)). Settings: fluorescent ligand competition, at 10 µM, hits give high values.
Sequence of Estrogen receptor (Homo sapiens) (P03372 whole entry, looked up): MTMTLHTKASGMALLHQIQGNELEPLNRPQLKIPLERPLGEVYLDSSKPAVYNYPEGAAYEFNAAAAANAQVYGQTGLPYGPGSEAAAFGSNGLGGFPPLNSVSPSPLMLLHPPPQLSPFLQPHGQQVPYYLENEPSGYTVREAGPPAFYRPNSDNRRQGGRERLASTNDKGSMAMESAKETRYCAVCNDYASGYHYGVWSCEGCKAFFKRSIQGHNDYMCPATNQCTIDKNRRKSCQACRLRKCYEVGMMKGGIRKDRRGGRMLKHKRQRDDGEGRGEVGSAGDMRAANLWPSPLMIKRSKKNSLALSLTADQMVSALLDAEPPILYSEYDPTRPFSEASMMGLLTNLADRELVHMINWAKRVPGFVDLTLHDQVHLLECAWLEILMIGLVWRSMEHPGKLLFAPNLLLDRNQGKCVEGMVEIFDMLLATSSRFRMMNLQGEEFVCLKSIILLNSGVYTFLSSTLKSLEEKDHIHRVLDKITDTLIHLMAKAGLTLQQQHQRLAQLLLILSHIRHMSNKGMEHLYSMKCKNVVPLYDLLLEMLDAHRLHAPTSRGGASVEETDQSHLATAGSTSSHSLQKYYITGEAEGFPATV

**Q.** With `O=S(=O)(NCC(O)COCc1ccco1)c1cccs1` (stereo unspecified) as the compound, how does the inhibition of ligand binding read?
**A.** Its inhibition of ligand binding is 7%.

**Q.** For `Cc1cs/c(=N\N=C\c2ccc(O)cc2)n1Cc1ccco1`, which inhibition of ligand binding is on record?
**A.** Its inhibition of ligand binding is 51%.

**Q.** With `CCCCCc1nnc(NC(=O)Cc2cccs2)s1` as the compound, how does the inhibition of ligand binding read?
**A.** Its inhibition of ligand binding is 26%.

**Q.** Which inhibition of ligand binding does the source give for `c1ccc(OCc2nnc3sc(C4COc5ccccc5O4)nn23)cc1` (stereo unspecified) here?
**A.** The inhibition of ligand binding was 0%.

**Q.** Which inhibition of ligand binding does the source give for `Cc1ccc2[nH]c(=O)c(C3C(C#N)=C(N)Oc4c3ccc3cccnc43)cc2c1` (stereo unspecified) here?
**A.** Its inhibition of ligand binding is 27%.

**Q.** `CC(=O)c1cccc(NC(=O)Cc2cccs2)c1` was tested. Which inhibition of ligand binding did it give?
**A.** The inhibition of ligand binding was 3%.

**Q.** How did the inhibition of ligand binding turn out when `COc1ccc(N2C(=O)c3ccccc3NC2c2ccc(OC)c(COc3ccccn3)c2)cc1` (stereo unspecified) was run?
**A.** Its inhibition of ligand binding is 0%.

**Q.** For `C[C@]12CC[C@@H]3c4ccc(O)cc4[C@@H](O)C[C@H]3[C@@H]1CC[C@@H]2O`, which inhibition of ligand binding is on record?
**A.** The inhibition of ligand binding was 64% (active).

**Q.** Which inhibition of ligand binding does the source give for `CC1CC(C(F)(F)C(F)(F)F)n2nc(C(=O)O)cc2N1` (stereo unspecified) here?
**A.** The inhibition of ligand binding was 9%.

**Q.** Which inhibition of ligand binding does the source give for `COc1ccc(OC)c(NC(=O)CSc2nc3ccccc3c3nc4ccccc4n23)c1` here?
**A.** The inhibition of ligand binding was 26%.

**Q.** With `O=C(O)C1OC(Oc2c(-c3ccc(O)c(O)c3)oc3cc(O)cc(O)c3c2=O)C(O)C(O)C1O` (stereo unspecified) as the compound, how does the inhibition of ligand binding read?
**A.** Its inhibition of ligand binding is 0%.

**Q.** With `CCC(Sc1ncnc2sc(C)c(C)c12)C(=O)OC` (stereo unspecified) as the compound, how does the inhibition of ligand binding read?
**A.** The inhibition of ligand binding was 38%.

**Q.** How did the inhibition of ligand binding turn out when `Cn1c(-c2ccc3nc(N)sc3c2)nc2cc(N)ccc21` was run?
**A.** Its inhibition of ligand binding is 36%.

**Q.** How did the inhibition of ligand binding turn out when `Cc1ccc(S(=O)(=O)N2CCCCC2)cc1C(=O)Nc1ncn[nH]1` was run?
**A.** The inhibition of ligand binding was 21%.

**Q.** With `CCC1(C)NC(=O)N(CC(=O)Nc2sc3c(c2C(N)=O)CCC3)C1=O` (stereo unspecified) as the compound, how does the inhibition of ligand binding read?
**A.** The inhibition of ligand binding was 15%.

**Q.** How did the inhibition of ligand binding turn out when `C1CCC(c2nn3c(-c4n[nH]c5c4CCC5)nnc3s2)CC1` was run?
**A.** The inhibition of ligand binding was 20%.
